Assay outcomes: PubChem BioAssay, Bradner/Qi Labs at DFCI
CBX7 inh – inhibitors of human CBX7 binding to H3K27me3 peptide; O95931; AlphaScreen His6-CBX7 / biotin-H3K27me3 peptide binding; stronger effect = lower value; normalised signal (fraction of DMSO) (test concentration not listed); 66,000 tested, 1.1% active; in the data active means normalised signal below about 0.5
Target sequence (O95931 whole entry, looked up): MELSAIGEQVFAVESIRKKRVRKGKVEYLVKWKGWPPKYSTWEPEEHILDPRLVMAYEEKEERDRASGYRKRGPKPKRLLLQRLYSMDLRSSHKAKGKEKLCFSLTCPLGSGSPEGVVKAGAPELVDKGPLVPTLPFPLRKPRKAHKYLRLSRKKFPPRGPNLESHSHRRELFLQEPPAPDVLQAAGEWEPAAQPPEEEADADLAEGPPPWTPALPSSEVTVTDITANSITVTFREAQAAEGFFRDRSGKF
Numbers stand for hits; 0 = inactive. The entries come from a sample that favours hits as a whole.

SMILES	CBX7 inh
c1ccc(-c2csc(Nc3ccccn3)n2)cc1	0
Cc1ccc2nc(-c3ccccn3)c(Nc3ccccc3C)n2c1	0.00675
COc1ccc(S(=O)(=O)N2CC=C(C(=O)Nc3ccc(F)cc3C)CC2)cc1	0
COc1ccc(S(=O)(=O)NC2CC2)c2cccnc12	0
COc1cc(OC)cc(-c2nnc(NC(=O)c3ccc(S(=O)(=O)N(C)C)cc3)o2)c1	0
CCOC(=O)c1nnn(-c2ccc(Br)cc2)c1C	0
COc1ccc(NC(=O)c2ccc3c(c2)C(=O)N(c2cccc(C)c2)C3=O)cc1	0
CN(CC(=O)Nc1c2c(nc3c1CCC3)CCCC2)Cc1ccccc1	0.242
COc1ccc(N2CCN(C(c3cccs3)C(C)NS(=O)(=O)c3ccccc3)CC2)cc1 (stereo not given)	0.476
COc1ccc(-c2csc(Nc3cccc(C(C)=O)c3)n2)cc1OC	0
Cc1ccc2nc(-c3ccccc3)c(Nc3ccc4c(c3)OCCO4)n2c1	0
O=C(Nc1ccc2c(c1)OCO2)c1cc2nc(-c3cccs3)cc(C(F)(F)F)n2n1	0
Cc1ccc2nc(-c3ccccn3)c(Nc3ccccc3)n2c1	0.109
COc1ccc(-c2nc(-c3ccccc3)c(-c3ccccc3)[nH]2)cc1O	0
CCN(Cc1ccccc1)C(=O)Cc1c(C(=O)O)[nH]c2ccc(Cl)cc12	0
CCCCNC(=O)C1CC(=O)N(CCc2ccccc2)C1 (stereo not given)	0
CC(=O)Nc1nc(C)c(-c2csc(Nc3cccc(C)c3)n2)s1	0
CC(C)c1ccc2oc(-c3ccc(Cl)c(NC(=O)c4ccccc4)c3)nc2c1	0
CCN(CCNC(=O)CCn1nc(-c2ccc(Cl)cc2)ccc1=O)c1ccccc1	0
CCCCOc1ccc(C(=O)Nc2c(C(=O)c3ccc(Cl)cc3)oc3ccccc23)cc1	0
Cc1ccccc1NC(=O)Cn1cc(S(=O)(=O)c2ccccc2)c(=O)c2cc(Cl)ccc21	0
CC1CCCCC1NC(=O)c1ccc2c(c1)NC(=O)C1CCCN21 (stereo not given)	0
CCC(=O)Nc1nc(C)c(-c2csc(Nc3cccc(C(=O)O)c3)n2)s1	0
Cc1cccc(-c2noc(-c3cc(-c4ccccc4)nc4ccccc34)n2)c1	0
CCN(CCNC(=O)C1CCN(Cc2nc(-c3ccccc3F)oc2C)CC1)c1ccccc1	0
SMILES	CBX7 inh
COc1ccc(S(=O)(=O)Nc2cccc(C)c2C)c2cccnc12	0
COc1ccc(OC)c(NC(=O)c2c(NCc3ccncc3)sc3c2CCC(C)C3)c1 (stereo not given)	0
COc1ccc(-c2nn(C)c3sc(C(=O)NCC4COc5ccccc5O4)cc23)cc1OC (stereo not given)	0
CC1NC(=O)NC1CCCCCC(=O)OCC(=O)c1ccccc1 (stereo not given)	0.16
Cc1oc(-c2cccc(F)c2)nc1CSCC(=O)NC1CCCCC1	0
COc1ccccc1CNc1ccc2c(c1)ncn2-c1ccc(C)cc1	0.22
CCOc1ccc(-c2nnc(Nc3cccc(O)c3)c3ccccc23)cc1	0.495
O=S(=O)(c1ccc(C2CCCCC2)cc1)N(CCCN1CCOCC1)Cc1cccs1	0
Cc1ccc(OCCCCc2c(C)n[nH]c2C)c(C(C)(C)C)c1	0.415
Cc1c(C)n(CC(O)CNc2ccccc2)c2ccccc12 (stereo not given)	0.25
O=C(Cn1ncc2c1-c1ccccc1OC2)Nc1nccs1	0
Cc1ccc(OCc2nc(-c3ccncc3)no2)c(C)c1	0
COc1cccc(CNc2sc3c(c2C(=O)Nc2ccc(OC)cc2OC)CCCC3)c1	0
O=C(Nc1nc(-c2ccncc2)cs1)c1ccc(S(=O)(=O)N2CCCCCC2)cc1	0
N#Cc1nc(COc2ccc(Br)cc2)oc1N1CCN(Cc2ccccc2)CC1	0
CCOC(CNC(=O)CN1C(=O)COc2ccc(S(=O)(=O)N3CCC(C)CC3)cc21)OCC	0
CCCN1CCCc2cc(CN(CCCN3CCOCC3)C(=O)Nc3ccccc3)ccc21	0
CCN(CC)CCNC(=O)c1sc2ncn(CC(=O)Nc3cccc(C(F)(F)F)c3)c(=O)c2c1C	0
O=C(CN1C(=O)CCSc2ccccc21)NCCN1CCOCC1	0
COc1ccc(-c2nc(Cn3c(SCc4ccc(F)cc4)nc4ccncc43)c(C)o2)cc1	0
Clc1ccc2nc(-c3ccc(N4CCOCC4)cc3)c(Nc3ccc4c(c3)OCCO4)n2c1	0
Cc1ccc(S(=O)(=O)Nc2cccc(-c3cn4ccccc4n3)c2)c(C)c1	0
CCCCCNc1nc(CCCC)c2c(c1C#N)CC(C)(C)OC2	0
CCc1ccccc1NC(=O)c1cnn(-c2ccccc2)c1C1CCN(C(=O)OC(C)(C)C)CC1	0
Cc1ccc(CCN2CC(C(=O)NCc3ccc(C)cc3)CC2=O)cc1 (stereo not given)	0
SMILES	CBX7 inh
CCN(CC)CC(=O)Nc1c2c(nc3c1CCC3)CCC2	0
O=C(CCCN1C(=O)c2cccnc2C1=O)Nc1cccc(Cl)c1	0
CCN(CC)c1ccc(Nc2nc(-c3c(C)nc4ccccn34)cs2)cc1	0.076
Cc1cc(N2CC(C)CC(C)C2)nc2ccc(NC(=O)CCC(=O)Nc3ccc(F)cc3)cc12 (stereo not given)	0
COc1ccc(CN2C(=O)N(c3ccc(F)cc3)C(=O)C2CC(=O)Nc2ccccc2)cc1OC (stereo not given)	0
Fc1ccc(Nc2c(-c3ccccn3)nc3ccc(Cl)cn23)cc1	0
CCCN1Cc2cccc(C(=O)Nc3ccc(Br)cc3)c2C1=O	0
CCN(Cc1ccccc1)C(=O)Cc1c(C(=O)O)[nH]c2ccccc12	0
Cc1ccc2nc(-c3c[nH]c4ccccc34)c(Nc3ccc4c(c3)OCO4)n2c1	0
O=C(CC1NC2CCCCC2NC1=O)Nc1ccccc1 (stereo not given)	0
COc1ccc(-c2csc(Nc3ccccc3OC)n2)cc1F	0
Oc1cccc2ccc(Nc3ccccn3)nc12	0.00869
CC(=O)Nc1ccc(Nc2nc(-c3ccccn3)cs2)cc1	0.0608
O=C(c1c[nH]c2ccc(S(=O)(=O)N3CCCCC3c3cccnc3)cc2c1=O)N1CCCC1 (stereo not given)	0
CCN1CCN(CCCNC(=O)COc2ccc3c(c2)C(=O)CC(C)(C)O3)CC1	0.45
COc1ccccc1C(=O)Nc1nc2ccccc2n1CCOc1ccccc1	0
COc1ccc(OC)c(-c2nc3ccccc3nc2-c2ccccc2)c1	0
Cc1oc(-c2ccccc2F)nc1CN1CCC(C(=O)NCC2CCCO2)CC1 (stereo not given)	0
CCOc1ccc(CNc2ccc3c(c2)ncn3C)cc1	0
CCN(CC)CC(O)Cn1c(C)c(C)c2ccccc21 (stereo not given)	0
Cc1onc(-c2c(F)cccc2Cl)c1C(=O)Nc1ccccc1	0
Cc1cc(-n2c(SCc3ccccc3)nnc2-c2cccnc2)ccc1Cl	0
Cc1ccc(-c2nnc(Nc3cccc(O)c3)c3ccccc23)cc1	0.423
c1ccn2c(Nc3ccc4c(c3)OCCO4)c(-c3ccc(N4CCOCC4)cc3)nc2c1	0
CCCCN(CCCC)S(=O)(=O)c1ccc(C(=O)Nc2nnc(COC)o2)cc1	0.156
CC1(C)Cc2c(C#N)c(SCCc3ccccc3)nc(N3CCOCC3)c2CO1	0
COc1ccc(-c2csc(NC(=O)c3ccc(S(=O)(=O)N4CCCCC4)cc3)n2)cc1	0
O=C(Nc1nc(N2C(=O)c3ccccc3C2=O)n(-c2ccccc2)n1)c1ccc(F)cc1	0.09
Cc1cc(Nc2ccc(Br)cc2)c2ccc(C)c(C)c2n1	0
CN(C)CC(=O)Nc1c2c(nc3c1CCC3)CCCC2	0.23
